Here are results for 40 compounds from PubChem BioAssay (Tox21).

Inconclusive results are not listed. Activity calls are given as the source filed them. Calls follow the shape of the full dose curve.
% is scaled to controls: 0 for no effect and ±100 for the full control effect.

This test can be described thus: qHTS assay to identify small molecule agonists or antagonists of the thyroid stimulating hormone receptor (TSHR) signaling pathway - wild type cell line counter screen (AID 1259384). Particulars: HEK293 wild type, cAMP HTRF counter-screen, hits give high values; series mostly up to 92.4 µM. From the text:
U.S. Tox21 Program National Center for Advancing Translational Sciences [NCATS] NIH Chemical Genomics Center [NCGC] U.S. Environmental Protection Agency [EPA] National Institutes of Environmental Health Sciences [NIEHS] National Toxicology Program [NTP] U.S. Food and Drug Administration [FDA] Tox21 Assay Overview: TSHR is the receptor for thyrotropin (thyroid stimulating hormone or TSH), a member of the glycoprotein hormone family. TSH is released by the anterior pituitary gland and is the main regulator of thyroid gland growth and development. Upon binding circulating thyrotropin, a G-protein signal cascade activates adenylyl cyclase and […] cAMP concentration is increased. cAMP is a key second messenger involved extensively in cellular signal transduction pathways associated with the majority of G-protein coupled receptors (GPCRs). The activation of these GPCRs by neurotransmitters, lipids, nucleotides, peptides and hormones results in the activation or the inhibition of plasma membrane-bound adenylate cyclase through heterotrimeric G-proteins. A cell-based TSHR-Hek293 assay can be used to identify TSHR agonists. To eliminate the false positive compounds identified from screening a cell-based TSHR-Hek293 cell line, cAMP assay in a wild type Hek293 cells was used as a counter screening.
Tox21 Assay Protocol Summary: Hek293 cells (wild type) were dispensed at 800 cells/4 uL/well in 1536-well white plates using a Multidrop dispenser. After the assay plates were incubated at a 37 C/5% CO2 incubator for 18 hrs, 23 nL of compounds dissolved in DMSO, positive controls or DMSO only was transferred to the assay plate by a pin tool, followed by 1 ul medium containing Ro20-1724. After 30 min of incubation at room temperature, 2.5 ul/well of cAMP-d2 and 2.5 ul/well of anti-cAMP-cryptate were added respectively into the assay plates using a Flying Reagent Dispenser. The plates were incubated at room temperature for 1 hr. The fluorescence intensity in the plates was measured using an Envision plate reader. Each test compound was measured at 15 concentrations and in triplicates.
On the technique in general: Quantitative high-throughput screening tests each substance at several concentrations.
Consider `COC(=O)[C@@H]1CC2=CC(=O)CC[C@]2(C)[C@@]23O[C@@H]2C[C@@]2(C)[C@@H](CC[C@@]24CCC(=O)O4)[C@H]13`, for which the call was inactive.

`CCCCCC=CCC=CCCCCCCCC(=O)OCC`: the compound was classed as inactive.

Turning to `Cc1cc(O)c(C(C)C)cc1Cl`, the outcome was inactive.

On to `C=C(C)C(=O)OCCOC(=O)CC(C)=O`, for which the result was inactive.

On to `O=C1OCCN1/N=C/c1ccc([N+](=O)[O-])o1`, for which the compound was classed as inactive.

On to `CCC(C)(O)CCC=C(C)C` (stereo not given), for which the call was inactive.

For the compound `CC(=O)CC(c1ccc([N+](=O)[O-])cc1)c1c(O)c2ccccc2oc1=O` (stereo not given), the result was inactive.

As to `CCCCCCOC(=O)CCCCCCCC(=O)OCCCCCC`, the compound was called inactive.

For `CCCCCCCCCCCC[N+](C)(C)CC(=O)[O-]`, the outcome was inactive.

`CC(=N\O)/C(C)=N/O`: the compound was called inactive.

Consider `CN(C)CCOC1=Cc2ccccc2Sc2ccc(Cl)cc21`, for which the outcome was inactive.

Consider `CCCOC(=O)c1ccc(N)cc1`, for which the result was inactive.

Turning to `C=CC(=C)CCCC(C)(C)OC(C)=O`, the result was inactive.

For the compound `CC1CC(O)CC(C)(C)C1` (stereo not given), the compound was classed as inactive.

Regarding `COC(OC)(C(=O)c1ccccc1)c1ccccc1`, the compound was called inactive.

Consider `CC(C)(C)C(=O)C(Oc1ccc(Cl)cc1)n1ccnc1` (stereo not given), for which the compound was classed as inactive.

With `CCCCC(=O)O[C@]1(C(=O)CO)CC[C@H]2[C@@H]3CCC4=CC(=O)CC[C@]4(C)[C@H]3[C@@H](O)C[C@@]21C`, the compound was called inactive.

Turning to `CC(C)C(OC(=O)c1ccccc1)C(C)(C)COC(=O)c1ccccc1` (stereo not given), the result was inactive.

`O=C(CCCCCCCCC#CI)Oc1ccccc1`: the compound was called inactive.

As to `CC(=O)[C@H]1CC[C@H]2[C@@H]3C[C@H](C)C4=CC(=O)CC[C@]4(C)[C@H]3[C@@H](O)C[C@]12C`, the result was inactive.

As for `COCc1c(C(C)C)nc(C(C)C)c(/C=C/[C@@H](O)C[C@@H](O)CC(=O)O)c1-c1ccc(F)cc1`, the call was inactive.

As for `C1COCO1`, the compound was called inactive.

Take `CN1CCCN=C1/C=C/c1cccs1`: the call was inactive.

Consider `Cc1cc(O)c2c(O)c3c(O)cccc3cc2c1`, for which the compound was called inactive.

Regarding `CC1CN(c2cc3c(cc2F)c(=O)c(C(=O)O)cn3-c2ccc(F)cc2F)CCN1` (stereo not given), the cAMP activity change is -5.92% [at 8.39 µM] (inactive).

For `O=C(CCC1CCN(Cc2ccccc2)CC1)c1ccc2c(c1)NCCCC2`, the call was inactive.

As to `CC1CC(=O)NN=C1c1ccc(NCC(C)(C)NCC(O)COc2cc(Cl)ccc2C#N)cc1` (stereo not given), the result was inactive.

Regarding `NC(=O)Nc1ccc(Cl)cc1`, the call was inactive.

As for `CCCCC(CC)C(=O)OCCOCCOCCOCCOC(=O)C(CC)CCCC` (stereo not given), the call was inactive.

`O=C(CCCN1CCC(O)(c2ccc(Br)cc2)CC1)c1ccc(F)cc1`: the outcome was inactive.

Consider `OCC1CC=CCC1` (stereo not given), for which the compound was called inactive.

On to `CCCC1C(CC)=CC(CC)=CN1c1ccccc1` (stereo not given), for which the result was inactive.

In the case of `O=C(/C=C/c1ccccc1)OCCCc1ccccc1`, the outcome was inactive.

For `CNC(=S)NC`, the compound was classed as inactive.

On to `NC(=O)Nc1ccc(Cl)c(Cl)c1`, for which the outcome was inactive.

For the compound `Oc1ccc(Nc2ccccc2)cc1`, the result was inactive.

As for `CCCOC(=O)c1ccc(C(=O)OCCC)nc1`, the compound was called inactive.

Turning to `CO[C@H]1C=CO[C@@]2(C)Oc3c(C)c(O)c4c(O)c(c5c(c4c3C2=O)=NC2(CCN(CC(C)C)CC2)N=5)NC(=O)/C(C)=C\C=C/[C@H](C)[C@H](O)[C@@H](C)[C@@H](O)[C@@H](C)[C@H](OC(C)=O)[C@@H]1C`, the result was inactive.

In the case of `NC(=O)N(O)[C@@H]1COc2cc(OCc3ccccc3)ccc21`, the outcome was inactive.

On to `CC#N`, for which the outcome was inactive.
